A number with no mark means an inactive call. Activity calls are given as the source filed them. The call rests on the fitted dose curve.
molecular target: Muscarinic acetylcholine receptor M1 (Homo sapiens) (UniProt P11229); assay: Cholinergic receptor muscarinic 1 (CHRM1) small molecule agonists, cell-based qHTS assay (AID 1963589); settings: CHRM1-CHO cells, agonist mode, calcium flux fluorescence; series mostly up to 76.8 µM; activation: at the top concentration; further: nearly all actives have a fitted effect of over 35% in size
Text: National Center for Advancing Translational Sciences [NCATS]
Division of Preclinical Innovation [DPI]
U.S. Environmental Protection Agency [EPA]
National Institutes of Environmental Health Sciences [NIEHS]
National Toxicology Program [NTP]
U.S. Food and Drug Administration [FDA]
The CHRM1 is a muscarinic receptor. This receptor plays a crucial role in learning and memory processes and has long been identified as a promising therapeutic target for the improvement of cognitive decline in Alzheimer's disease (AD). The CHRM1-CHO cell line stably expressing human muscarinic acetylcholine receptor M1 (CHRM1) can be used for screening agonists and antagonists of interactions between CHRM1 and its ligands. The CHRM1-CHO Calcium Flux Assay is a homogeneous fluorescence-based assay for detecting the intracellular calcium level using FDSS kinetic plate reader system.
CHRM1-CHO cells were dispensed at 1000 cells/3uL/well in 1536-well black-clear bottom plates using a Multidrop Dispenser. After the assay plates were incubated at a 37 C/5% CO2 incubator for 18 h, 3 uL of Dye Loading Buffer was transferred to the assay plate by a Flying Reagent Dispenser. The assay plates were incubated at 37 C for 1h. For agonist mode, 23 nL of compounds dissolved in DMSO, positive controls or DMSO only was transferred to the assay plate by a pin tool. […] Each test compound was measured at 15 concentrations in three independent runs.
On the % scale 0 is the no-effect control and ±100 the full control effect.

Chain of Muscarinic acetylcholine receptor M1 (Homo sapiens) (P11229 whole entry, looked up): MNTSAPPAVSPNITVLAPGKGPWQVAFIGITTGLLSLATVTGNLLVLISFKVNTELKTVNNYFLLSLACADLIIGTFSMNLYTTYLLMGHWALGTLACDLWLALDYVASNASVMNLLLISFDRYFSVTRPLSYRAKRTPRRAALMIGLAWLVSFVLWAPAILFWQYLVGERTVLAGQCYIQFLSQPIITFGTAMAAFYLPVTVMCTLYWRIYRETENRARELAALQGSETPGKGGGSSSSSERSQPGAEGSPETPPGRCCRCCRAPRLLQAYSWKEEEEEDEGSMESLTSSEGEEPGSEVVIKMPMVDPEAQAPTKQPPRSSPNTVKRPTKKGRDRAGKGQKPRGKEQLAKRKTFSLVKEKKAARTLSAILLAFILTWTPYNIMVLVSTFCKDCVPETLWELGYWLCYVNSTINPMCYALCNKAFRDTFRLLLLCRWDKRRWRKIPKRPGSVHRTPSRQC

SMILES | activation | Potency
[Cl][Dy]([Cl])[Cl] | -0.432% | –
CC(=O)OCC(=O)Nc1cc(C#N)cc(NC(=O)COC(C)=O)c1Cl | -0.327% [at 35.3 µM] | –
c1ccsc1 | 0.936% | –
OCC#CCO | – | inactive
Cc1ccc(C(C)(C)O)cc1 | -0.396% | –
CCCCCCCCCCCCOCC1CO1 (stereo not given) | – | inactive
CC(C)(CO)[C@@H](O)C(=O)NCCC(=O)O | -0.613% | –
C/C(=N\O)[C@@H](C)NCC(C)(C)CN[C@H](C)/C(C)=N/O | -0.317% [at 35.3 µM] | –
CC(COCCO)OCCO (stereo not given) | -0.213% | –
CC(C)c1cccc(O)c1 | 3.88% | –
Cc1ccc(C)cc1 | 0.274% | –
ON=C1CCCCC1 | – | inactive
CCOc1ccccc1OCC | -0.185% | –
O=S(=O)(O)CO | 0.205% | –
CC(C)C(=O)Nc1cccc(C2CN3CCSC3=N2)c1 (stereo not given) | -0.0741% [at 35.3 µM] | –
CN(C)CCCNCCC#N | 1.07% | –
CCCCCCCCO[C@@H]1O[C@H](CO)[C@@H](O)[C@H](O)[C@H]1O | -0.54% | –
CCC(=O)OC(C)(C)C1CC=C(C)CC1 (stereo not given) | 0.577% | –
OCCNCCO | – | inactive
O=C(O)C(S)C(S)C(=O)O (stereo not given) | -0.258% [at 35.3 µM] | –

SMILES | activation | Potency
CCCCCCCC(=O)N(C)C | -0.331% | –
CCCCCCCCCCCCCCCCBr | -0.125% [at 15.8 µM] | –
O=C1Cc2cc(Cl)ccc2N1 | 4.1% [at 35.3 µM] | –
CC/C=C\CC1=C(C)CCC1=O | -0.306% | –
COC(=O)C1=C(C)NC(C)=C(C(=O)OCCN(C)Cc2ccccc2)C1c1cccc([N+](=O)[O-])c1 (stereo not given) | – | inactive
NC(=O)c1ccc([N+](=O)[O-])cc1Cl | – | inactive
CC(=O)/C=C/c1ccco1 | -0.133% | –
CC(C)(C)c1n[nH]c(=O)n(N)c1=O | -0.0937% | –
Cc1cccc(Cl)c1 | 0.901% | –
CCOC(=O)CC(C)=O | 2.21% | –
CCC(C)(Oc1ccc(C2(c3ccc(OC(C)(CC)C(=O)O)cc3)CCCCC2)cc1)C(=O)O (stereo not given) | 2.67% [at 35.3 µM] | –
c1ccc(Nc2cccc3ccccc23)cc1 | – | inactive
CCCCCCc1ccc(-c2ccc(C#N)cc2)cc1 | -0.0178% | –
CCCCCCCCCCCCCCC(=O)O | -0.413% | –
CCCc1ccccc1 | 0.37% | –
O=C1NC2NC(=O)NC2N1 (stereo not given) | 1.3% | –
O=c1[nH]c(=O)c2cn[nH]c2[nH]1 | -0.0165% | –
Nc1ccc2cc3ccccc3cc2c1 | – | inactive
CC(=O)c1cc2ccccc2s1 | -0.0912% [at 35.3 µM] | –
Oc1ccc2c(c1)OC[C@@H](N1CCC(O)(c3ccc(F)cc3)CC1)[C@H]2O | -0.264% [at 35.3 µM] | –

From PubChem BioAssay (Tox21)
